# In the supplement of paper PMC8728848:
# About 410 targets per protein were measured; listed, in parts, are those with the strongest signals and a random draw of the rest.
# B1: F17-L (Escherichia coli) (protein)
# chain: GPDDYVPSQIAVNTSTLPGVVIGPADAHTYPRVIGELAGTSNQYVFNGGAIALMRGKFTPALPKIGSITYTFHQGNSRDSSDFDIYDIGVSGLGIIIGMAGYWPATPLVPINSSGIYIDPVGANTNPNTYNGATASFGARLFVAFVATGRLPNGYITIPTRQLGTILLEAKRTSLNNKGLTAPVMLNGGRIQVQSQTHHHHHH
# Key:
# Experiment in all cases: glycan array binding signal (z-score within array); higher = stronger binding
# Conditions in all cases: glycan notation: IUPAC condensed, linker removed
# [1] = molecular target: GlcNAc(b1-4)GlcNAc(b1-4)GlcNAc
# Procedure, shortened: (§1)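 Negative Z-scores can be read as non-binding. The Z-score is calculated within each array and then averaged across arrays of one protein sequence at different concentrations or buffers and across linkers. Arrays, 3228 in all, were curated from the Consortium for Functional Glycomics database and kept only where the protein sequence was available.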
# [2] = molecular target: GlcNAc(b1-6)Gal(b1-4)GlcNAc
# Procedure, shortened: as §1
# Kdn(a2-3)Gal(b1-4)Glc = molecular target: Kdn(a2-3)Gal(b1-4)Glc
# Procedure, shortened: as §1
# [3] = molecular target: Man(a1-2)Man(a1-3)[Man(a1-2)Man(a1-6)]Man
# Procedure, shortened: as §1
# MurNAc(b1-4)GlcNAc = molecular target: MurNAc(b1-4)GlcNAc
# Procedure, shortened: as §1
# Neu5Ac(a2-3)Gal = molecular target: Neu5Ac(a2-3)Gal
# Procedure, shortened: as §1
# [4] = molecular target: Neu5Ac(a2-3)Gal(b1-3)GlcNAc(b1-4)Gal(b1-4)Glc
# Procedure, shortened: as §1
# [5] = molecular target: Neu5Ac(a2-3)Gal(b1-3)[Fuc(a1-4)]GlcNAc(b1-3)Gal(b1-4)[Fuc(a1-3)]GlcNAc
# Procedure, shortened: as §1
# [6] = molecular target: Neu5Ac(a2-3)Gal(b1-3)[Neu5Ac(a2-6)]GlcNAc(b1-3)[Fuc(a1-3)[Gal(b1-4)]GlcNAc(b1-6)]Gal(b1-4)Glc
# Procedure, shortened: as §1
# [7] = molecular target: Neu5Ac(a2-3)Gal(b1-3)]Neu5Ac(a2-3)Gal(b1-4)]GlcNAc
# Procedure, shortened: as §1
# [8] = molecular target: Neu5Ac(a2-3)Gal(b1-4)GlcNAc(b1-3)Gal(b1-4)GlcNAc(b1-6)[Gal(b1-3)]GalNAc
# Procedure, shortened: as §1
# [9] = molecular target: Neu5Ac(a2-3)Gal(b1-4)[Fuc(a1-3)]GlcNAc(b1-2)Man
# Procedure, shortened: as §1
# [10] = molecular target: Neu5Ac(a2-3)Gal(b1-4)[Fuc(a1-3)]GlcNAc(b1-3)Gal(b1-4)[Fuc(a1-3)]GlcNAc(b1-3)Gal(b1-4)[Fuc(a1-3)]GlcNAc
# Procedure, shortened: as §1
# [11] = molecular target: Neu5Ac(a2-3)Gal(b1-4)[Fuc(a1-3)]GlcNAc(b1-6)[Neu5Ac(a2-3)Gal(b1-3)]GalNAc
# Procedure, shortened: as §1
# [12] = molecular target: Neu5Ac(a2-6)Gal(b1-4)GlcNAc(b1-2)Man
# Procedure, shortened: as §1
# [13] = molecular target: Neu5Ac(a2-6)Gal(b1-4)GlcNAc(b1-3)Gal(b1-4)GlcNAc
# Procedure, shortened: as §1
# [14] = molecular target: Neu5Ac(a2-6)Gal(b1-4)GlcNAc(b1-3)Gal(b1-4)GlcNAc(b1-3)[Neu5Ac(a2-6)Gal(b1-4)GlcNAc(b1-3)Gal(b1-4)GlcNAc(b1-6)]GalNAc
# Procedure, shortened: as §1
# [15] = molecular target: Neu5Ac(a2-6)Gal(b1-4)GlcNAc(b1-3)Gal(b1-4)GlcNAc(b1-6)[Gal(b1-3)]GalNAc
# Procedure, shortened: as §1
# [16] = molecular target: Neu5Ac9Ac(a2-6)Gal(b1-4)GlcNAc
# Procedure, shortened: as §1
# [17] = molecular target: Neu5Gc(a2-8)Neu5Gc(a2-3)Gal(b1-4)GlcNAc(b1-3)Gal(b1-4)GlcNAc
# Procedure, shortened: as §1
binder,measurement,setting,value
B1,glycan array binding signal (z-score),[1],-0.131
same,glycan array binding signal (z-score),[2],0.019
same,glycan array binding signal (z-score),Kdn(a2-3)Gal(b1-4)Glc,-0.136
same,glycan array binding signal (z-score),[3],-0.153
same,glycan array binding signal (z-score),MurNAc(b1-4)GlcNAc,4.16
same,glycan array binding signal (z-score),Neu5Ac(a2-3)Gal,-0.099
same,glycan array binding signal (z-score),[4],-0.075
same,glycan array binding signal (z-score),[5],0.865
same,glycan array binding signal (z-score),[6],-0.114
same,glycan array binding signal (z-score),[7],0.01
same,glycan array binding signal (z-score),[8],-0.139
same,glycan array binding signal (z-score),[9],-0.12
same,glycan array binding signal (z-score),[10],-0.119
same,glycan array binding signal (z-score),[11],-0.152
same,glycan array binding signal (z-score),[12],-0.134
same,glycan array binding signal (z-score),[13],-0.069
same,glycan array binding signal (z-score),[14],-0.014
same,glycan array binding signal (z-score),[15],-0.112
same,glycan array binding signal (z-score),[16],-0.133
same,glycan array binding signal (z-score),[17],-0.129
